In the library only some 21% were active in any assay of this set; here they are far more common.
CHX counter: Cycloheximide Counterscreen for Small Molecule Inhibitors of Shiga Toxin | hit rate 12% among 300,000 | cell reporter, cycloheximide protein synthesis inhibition counterscreen | AID 2314, 2010 | max response, %; in the data active = max response mostly above about 13%, no sharp cut-off; inactive = mostly below about 14%; note: read at 38.3 µM for the half of the compounds with a filed dose
Pf growth 96h: Primary qHTS for delayed death inhibitors of the malarial parasite plastid, 96 hour incubation. P. falciparum luciferase reporter growth, 96 h. Potency, µM (doses to about 28.7 µM), usual class: inhibitors. hit rate 6.9% among 320,000. AID 504834, 2011
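Delayed-death screen, second-generation endpoint: infected erythrocytes, 2% hematocrit, 0.05% parasitemia final; 96 hours at 37 C, 5% CO2; luciferase detection reagent; luminescence decrease equals reduced growth.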
Shiga toxin inh: A qHTS for Small Molecule Inhibitors of Shiga Toxin. inhibition, % at 38.7 µM. Vero cells, Shiga toxin protein synthesis inhibition reporter. hit rate 9.2% among 290,000; in the data active = inhibition mostly above about 28%, no sharp cut-off; inactive = mostly below about 43%
Pf growth 48h: Primary qHTS for delayed death inhibitors of the malarial parasite plastid, 48 hour incubation; P. falciparum luciferase growth in erythrocytes, 48 h; hit rate 5.9% among 310,000; Potency, µM (series often up to 28.7 µM), actives largely listed as inhibitors
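First compound was added to culture medium, then infected red cells at 0.1% parasitemia and 2% hematocrit (final). After incubation at 37 C under 5% CO2, luciferase detection reagent was dispensed and light output recorded.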
AMA1-RON2 inh: qHTS for Inhibitors of AMA1-RON; Towards Development of Antimalarial Drug Lead: Primary Screen; AlphaScreen AMA1-biotinylated RON2 peptide binding; Plasmodium falciparum AMA1 (3D7) - RON2 peptide interaction; hit rate 0.2% among 360,000; Potency, µM (top dose mostly 58.2 µM), usual class: inhibitors; note: nearly all actives have a fitted effect of over 45% in size
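AMA1 (3D7) with his tag at 25 nM final met compounds first, then biotinylated RON2 peptide at 25 nM; detection used donor plus acceptor beads, 10 µg/mL apiece, read by AlphaScreen after 30 min at room temperature.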
HCV inh: qHTS Assay for Inhibitors of Hepatitis C Virus (HCV); Potency, µM (series often up to 41.8 µM), most hits filed as inhibitors; hit rate 3.4% among 340,000; Huh7.5.1 HCVcc-Cre infection, luciferase reporter, 44 h
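Reporter virus HCVcc-Cre (~0.5 moi) infects cells exposed to compound; seeding density 1,000 cells/well with 4 h settling beforehand. Luminescence, 15 sec read, taken 44 h post-infection following a 15 min RT substrate incubation.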
Of the large screens only hits and unclear results are named; the others gave an inactive call. Unless noted, calls come from the whole dose curve; as a rule, active = well fitted curve in the direction sought with a large enough effect; inconclusive = small, poorly fitted or top-dose-only effect, or another doubt; inactive = no such curve, though single readings can be large; an effect the other way counts as inactive or inconclusive.

COc1cc(NC(=O)C2CCC(CNS(=O)(=O)c3csc(C(N)=O)c3)CC2)cc(OC)c1 (centres undefined)	Pf growth 96h inconclusive
COc1ccc(N=C2C(=Nc3ccc(OC)cc3)N(c3ccccc3)C(=S)N2C(=O)c2ccc(Cl)cc2)cc1	CHX counter 43, Pf growth 96h inconclusive, Shiga toxin inh 63, Pf growth 48h inconclusive, HCV inh inconclusive
Cc1ccc(C(=O)NNC(=O)CSc2nnc(C(C)C)n2C)cc1	Pf growth 96h inconclusive
CCCS(=O)(=O)NC(=O)C1(C)CCCN(C(=O)COCc2ccccc2)C1 (centres undefined)	none (no result: CHX counter, Pf growth 96h, Shiga toxin inh, Pf growth 48h, HCV inh)
CC(C)c1ccc(/C=N/NC(=O)C2CCCC2)cc1	CHX counter 80, Pf growth 96h inconclusive, Shiga toxin inh 88
O=C(C(=O)N1CCN(c2ccc(F)cc2)CC1)c1cn(CC(=O)N2CCOCC2)c2ccccc12	Pf growth 96h 13µM
Cc1cc(O)c(-c2cc(C(=O)Nc3sc4c(c3C(=O)NCc3ccco3)CCC4)[nH]n2)cc1C	Pf growth 96h 1.9µM, Pf growth 48h 1.2µM, HCV inh inconclusive
CC(=O)C1=C(O)C(=O)N(c2ccc(C)cc2)C1c1ccccn1 (centres undefined)	CHX counter 22, Shiga toxin inh 37
Oc1c(Br)cc(/C=N/Nc2nncc3ccccc23)cc1Br	CHX counter 30
CCN(CC(=O)Nc1c(F)cccc1F)C(=O)C1(c2ccccc2)CC1	none
CCc1nn(CC(=O)NCCCc2ccccc2)c(=O)c2cc3cc(F)ccc3n12	Pf growth 96h inconclusive, HCV inh inconclusive
N#Cc1cn(C2OC(CO)C(O)C2O)c2ncnc(N)c12 (centres undefined)	HCV inh inconclusive (no result: CHX counter, Pf growth 96h, Shiga toxin inh, Pf growth 48h)
CCCCCn1c(=N)c(S(=O)(=O)c2ccc(Cl)cc2)cc2c(=O)n3cccc(C)c3nc21	Pf growth 48h 1.9µM, HCV inh inconclusive
CC(=O)Nc1cccc(NC(=O)c2ccc(C)c([N+](=O)[O-])c2)c1	CHX counter 25.9
COc1ccc(C(=O)C[C@@H]2OC[C@H](Cc3ccccc3)N2S(=O)(=O)c2ccc(C)cc2)cc1OC	none (no result: CHX counter, Pf growth 96h, Shiga toxin inh, Pf growth 48h, HCV inh)
COc1cc(OC)cc(C2=Cc3ccccc3C(CC(=O)c3ccco3)N2c2ccc(-c3cncnc3)cc2)c1 (centres undefined)	none (no result: CHX counter, Pf growth 96h, Shiga toxin inh, Pf growth 48h, HCV inh)
CCOC(=O)/C=C1\Nc2ccccc2SC1=O	Pf growth 48h inconclusive (no result: Pf growth 96h)
Cc1ccc(Cl)cc1N1CCN(Cc2nnnn2C2CCCCC2)CC1	Pf growth 96h inconclusive, Pf growth 48h inconclusive, HCV inh inconclusive
CCCC[C@@H]1CCCO[C@@](C(=O)NCCN2CCOCC2)(C(F)(F)F)C1	none (no result: Pf growth 96h, Pf growth 48h, AMA1-RON2 inh, HCV inh)
CSCC[C@H](NC(=O)[C@H](CC(C)C)NC(=O)[C@H](CO)NC(=O)[C@H](CCC(=O)O)NC(=O)[C@H](CC(C)C)NC(=O)[C@H](Cc1ccc(O)cc1)NC(=O)[C@H](CCCCN)NC(=O)[C@H](CCCCN)NC(=O)[C@H](C)NC(=O)[C@H](CO)NC(=O)[C@H](CC(C)C)NC(=O)[C@H](CCC(N)=O)NC(=O)CNC(=O)[C@H](CC(C)C)NC(=O)[C@H](CC(C)C)NC(=O)[C@H](CCCCN)NC(=O)[C@H](CO)NC(=O)[C@H](Cc1ccccc1)NC(=O)[C@H](CC(=O)O)NC(=O)[C@H](CO)NC(=O)[C@@H](NC(=O)[C@H](Cc1ccccc1)NC(=O)[C@@H](NC(=O)CNC(=O)[C@H](CC(=O)O)NC(=O)[C@H](C)NC(=O)[C@@H](N)Cc1cnc[nH]1)C(C)C)[C@@H](C)O)C(N)=O	none (no result: Pf growth 96h, Pf growth 48h, AMA1-RON2 inh, HCV inh)
O=C(c1ccccc1)c1ccc2ccccc2c1	none (no result: CHX counter, Pf growth 96h, Shiga toxin inh, Pf growth 48h)
Cc1ccc(S(=O)(=O)N2CCN(C(=O)COC(=O)COc3ccc(Cl)cc3)CC2)c(C)c1	none (no result: CHX counter, Pf growth 96h, Shiga toxin inh, Pf growth 48h)
O=C(N=Nc1c(O)[nH]c2ccccc12)c1cccc(S(=O)(=O)Nc2ccccc2Cl)c1	none
COc1cccc(NC(=O)COC(=O)CCC(=O)c2cccs2)c1	none (no result: CHX counter, Shiga toxin inh)
COc1ccc(CCc2nnc(N)s2)cc1OC	Pf growth 48h inconclusive
C/C(=N\Nc1nc2ccccc2[nH]1)c1cc2ccccc2o1	CHX counter 24.6, Pf growth 96h inconclusive, Shiga toxin inh 39.3, HCV inh inconclusive
COc1ccc(N2C(=O)c3ccccc3NC(=O)C2C(=O)Nc2ccc3c(c2)OCCO3)cc1 (centres undefined)	none (no result: CHX counter, Pf growth 96h, Shiga toxin inh, Pf growth 48h, HCV inh)
CC(=O)Nc1cccc2c1C(=O)N(c1ccc(C)cc1)C2=O	CHX counter 15.0, Shiga toxin inh 35.2
Cc1ccc(-n2c(SCC(=O)NCC3CCCO3)nnc2-c2ccoc2C)cc1 (centres undefined)	none (no result: Pf growth 96h, Pf growth 48h)
CCn1nc(C(=O)Nc2ccc(S(=O)(=O)Nc3nccs3)cc2)c2ccccc2c1=O	Pf growth 48h inconclusive, AMA1-RON2 inh inconclusive (no result: Pf growth 96h)
Oc1c(C(Nc2nc3ccccc3s2)c2ccco2)ccc2cccnc12 (centres undefined)	Pf growth 96h inconclusive, Pf growth 48h 0.1µM, HCV inh 2.5µM
CC(=O)Nc1ccc(S(=O)(=O)N(C)C2CCN(C)CC2)cc1	none
CN1c2ccccc2C(C)(C)C12CC(c1cccc(S(=O)(=O)N3CCCC3)c1)=NO2 (centres undefined)	Pf growth 96h inconclusive, Pf growth 48h 10µM, HCV inh inconclusive
CCCC(=O)C1=C(O)C(C(=O)OC)C(C)(C)CC1=Nc1cccc2ccccc12 (centres undefined)	Pf growth 48h 5.2µM, HCV inh inconclusive
COc1ccc(N=C2SC(CC(=O)Nc3ccccc3F)C(=O)N2Cc2ccco2)cc1 (centres undefined)	CHX counter 21.4, Pf growth 96h inconclusive, Pf growth 48h inconclusive
Cc1ccc(C)n1-n1c(C)nc2sc(-c3ccccc3)cc2c1=O	CHX counter 45, Shiga toxin inh 73, Pf growth 48h inconclusive, HCV inh inconclusive
O=C(/C=C/c1ccccc1)c1ccc2c(c1)OCO2	CHX counter 37.4, Shiga toxin inh 59.2
Oc1ccc(C=Nc2ccc(N3CCOCC3)cc2)c(O)c1	none (no result: Pf growth 96h)
COc1ccccc1-c1nnc2sc(-c3ccc(N(C)C)cc3)nn12	Pf growth 96h 12µM, Pf growth 48h inconclusive, HCV inh inconclusive
Cc1ccc(C)c(OCCC(=O)OCC(=O)Nc2cc(S(=O)(=O)N3CCCCC3)ccc2C)c1	none (no result: CHX counter, Pf growth 96h, Shiga toxin inh, Pf growth 48h)
O=C(Nc1ccc2nc(-c3ccc4nc[nH]c4c3)[nH]c2c1)c1cccs1	Pf growth 96h inconclusive, Pf growth 48h 2.6µM, AMA1-RON2 inh inconclusive
CN(C)CCN(C(=O)c1ccc2c(c1)OCCO2)c1nc2ccc(Cl)cc2s1	CHX counter 27, Pf growth 96h inconclusive, HCV inh inconclusive
Cc1nc2ccccn2c1CN(C)C(=O)C1CCC(=O)N(CCc2cccc(F)c2)C1 (centres undefined)	Pf growth 96h inconclusive
CCN(CC)S(=O)(=O)c1cccc(N2CC(O)=C(c3ccccc3)C2=N)c1	Pf growth 96h 2.6µM, Pf growth 48h 2.6µM
COc1ccc2ccccc2c1CNCc1ccc(C)cc1	Pf growth 96h inconclusive, Pf growth 48h inconclusive, HCV inh inconclusive
CCCCCC(=O)NC(NC(=S)N1CCOCC1)C(Cl)(Cl)Cl (centres undefined)	Pf growth 48h 8.28µM
COc1cccc(-c2cc(C(F)(F)F)nc(-n3cc(C)cn3)n2)c1	Pf growth 48h inconclusive, HCV inh 10µM
O=C(OCc1cncs1)c1ccccc1Cl	none
O=C(NC1CCCCCC1)C(=S)NCc1ccccc1	CHX counter 39, Pf growth 96h inconclusive, Shiga toxin inh 62
CC(C)CC(=O)Nc1ccc(N2CCN(S(C)(=O)=O)CC2)cc1	none
COc1ccc2[nH]c(CN3CCC(n4nccc4NC(=O)C4CC4)CC3)c(C)c2c1	Pf growth 96h inconclusive
CC1CN(Cc2ccco2)C(=S)NC1=O (centres undefined)	none (no result: CHX counter, Pf growth 96h, Shiga toxin inh, Pf growth 48h)
CCN(CC1CCCO1)C(=O)CCc1nnc(CCc2ccccc2OC)o1 (centres undefined)	none
CCN(CC)S(=O)(=O)c1ccc(C(=O)C(C#N)c2ccccn2)cc1 (centres undefined)	Pf growth 48h inconclusive, HCV inh 10µM

Compound activity: PubChem, National Center for Advancing Translational Sciences (NCATS)
